PubChem BioAssay (Tox21)
Inconclusive results are not listed. Activity calls are given as the source filed them. Unless noted, calls come from the whole dose curve; as a rule, active = well fitted curve in the direction sought with a large enough effect in the repeat runs; inconclusive = weak or mixed curves; inactive = no such curve, though single readings can be large; an effect the other way counts as inactive or inconclusive.

Assays:
[1] = molecular target: Retinoic acid receptor RXR-alpha (Homo sapiens) (UniProt P19793); assay: qHTS assay to identify small molecule agonists of the RXR signaling pathway (AID 1159527; calls by dose curve; note: nearly all actives have a fitted effect of over 35% in size)
Procedure, shortened: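 16 hr incubation of compound-treated RXR-alpha-UAS-bla HEK 293T cells (2% charcoal-stripped FBS, 37 C) preceded a 2 hr room-temperature LiveBLAzer FRET substrate step and blue/green fluorescence measurement.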

[2] = qHTS assay to identify small molecule agonists of the RXR signaling pathway - cell viability counter screen (AID 1159529);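 note: HEK 293T cells carrying an RXR-alpha UAS beta-lactamase reporter; series mostly up to about 77 µM; nearly all actives have a fitted effect of over 50% in size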
Procedure, shortened: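 In this parallel viability measure, GeneBLAzer RXR-alpha HEK 293T cells (2% charcoal-stripped FBS) were given a 5 hr preincubation, treated with compounds 16 hr at 37 C, and read by CellTiter-Glo luminescence.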

[3] = qHTS assay to identify small molecule antagonists of the retinoid acid receptor (RAR) signaling pathway - cell viability counter screen (AID 1159551); note: nearly all actives have a fitted effect of over 35% in size
Procedure, shortened: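 Luminescent ATP quantitation (CellTiter-Glo) gave cell viability in C3RL4 cells exposed to test chemicals for 6 h at 37 C alongside 1 uM final retinol.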

[4] = qHTS assay to identify small molecule antagonists of the estrogen related receptor (ERR) signaling pathway from Tox21 library - cell viability counter screen (AID 1224834); note: nearly all actives have a fitted effect of over 30% in size
Procedure, shortened: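 Fluorescence from CellTiter-Fluor gives the viability read-out, taken 30 min after reagent addition. Before that, ERR cells seeded 6 h earlier were incubated with compounds for 17.5 h at 37 C.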

[5] = molecular target: Luciferin 4-monooxygenase (Photinus pyralis) (UniProt P08659); assay: qHTS assay to identify small molecule inhibitors of firefly luciferase (AID 1224835); note: series mostly up to about 120 µM; nearly all actives have a fitted effect of over 25% in size
Procedure, shortened: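 Inhibition of purified Photinus luciferase is measured by luminescence. Substrate levels (D-luciferin, ATP) sit at their KM values. Each compound is tested in a concentration series.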

[6] = qHTS assay to identify small molecule agonists of the constitutive androstane receptor (CAR) signaling pathway - cell viability counter screen (AID 1224836); note: series mostly up to about 92 µM; nearly all actives have a fitted effect of over 45% in size
Procedure, shortened: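 Using CellTiter-Fluor, viability of HepG2 cells harbouring hCAR and CYP2B6-2.2kb was measured following 23 h incubation with a 15-concentration compound series plus PK11195 (0.75 uM final).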

[7] = qHTS assay to identify small molecule antagonists of the constitutive androstane receptor (CAR) signaling pathway - cell viability counter screen (AID 1224837); note: series mostly up to about 92 µM; nearly all actives have a fitted effect of over 45% in size
Procedure, shortened: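 HepG2-CYP2B6-hCAR cells, 2500/well, 4 hr pre-incubation; compound titration, 15 conc.; CITCO 50 nM final; 23 hr, 37 C/5% CO2; CellTiter-Fluor, fluorescence intensity.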

[8] = molecular target: Nuclear receptor subfamily 1 group I member 3 (Homo sapiens) (UniProt Q14994); assay: qHTS assay to identify small molecule antagonists of the constitutive androstane receptor (CAR) signaling pathway (AID 1224838);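 note: HepG2 cells stably expressing hCAR with CYP2B6 luciferase reporter stimulated by CITCO; nearly all actives have a fitted effect of over 40% in size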
Procedure, shortened: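 HepG2-CYP2B6-hCAR cells; 4 h pre-incubation; cpd (15 conc) + CITCO 50 nM final; 24 h, 37 C/5% CO2; ONE-Glo, luminescence.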

[9] = molecular target: Nuclear receptor subfamily 1 group I member 3 (Homo sapiens) (UniProt Q14994); assay: qHTS assay to identify small molecule agonists of the constitutive androstane receptor (CAR) signaling pathway (AID 1224839);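 note: HepG2 cells stably carrying human CAR and a CYP2B6 luciferase reporter; series mostly up to about 92 µM; nearly all actives have a fitted effect of over 15% in size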
Procedure, shortened: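 Double-stable HepG2 cells (hCAR, CYP2B6-2.2kb) seeded 4 h before compound addition. Exposure 24 h with 0.75 uM PK11195 final. Luciferase detected by ONE-Glo.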

[10] = molecular target: Thyrotropin receptor (Homo sapiens) (UniProt P16473); assay: qHTS assay to identify small molecule agonists of the thyroid stimulating hormone receptor (TSHR) signaling pathway (AID 1224843; calls by dose curve; note: nearly all actives have a fitted effect of over 45% in size)
Procedure, shortened: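 HEK293 cells stably bearing the thyrotropin receptor were plated at 800 cells/well and challenged with compound (30 min, RT). Accumulated cAMP was quantified via cAMP-d2 competing for cryptate-tagged antibody.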

[11] = qHTS assay to identify small molecule agonists of the hypoxia (HIF-1) signaling pathway - cell viability counter screen (AID 1224844; calls by dose curve; note: nearly all actives have a fitted effect of over 50% in size)
Procedure, shortened: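 ME-180 HRE-bla cells, 2,000/well, 0.5% dialyzed FBS; 5 hr settle, 17 hr compound at 37C/5% CO2; CCF4-AM reporter read first, then CellTiter-Glo luminescence after 30 min RT.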

[12] = qHTS assay to identify small molecule agonists of H2AX (AID 1224845; active = well fitted activation curve with a large enough effect in the signal ratio in the repeat runs, not every such curve was filed as active; the % refers to the signal ratio)
Procedure, shortened: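 Phospho-H2AX Ser139 measured by HTRF (ex 320 nm; em 665 and 620 nm) after 24 hr antibody incubation. Compounds, 15 concentrations, 0.76% DMSO, were applied to CHO-K1 cells for 3hr at 37C before lysis.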

[13] = qHTS assay to identify small molecule antagonists of the estrogen related receptor (ERR) signaling pathway (AID 1224819;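 note: luminescence from an ERR-driven luciferase reporter measured with One-Glo reagent; series mostly up to about 46 µM; nearly all actives have a fitted effect of over 50% in size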)
Procedure, shortened: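 Seed ERR cells 2,000/well; rest 6 h at 37 C/5% CO2; pin compounds in DMSO; incubate 18 h at 37 C; add One-Glo; wait 30 min at room temperature; measure luminescence.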

[14] = qHTS assay to identify small molecule agonists of the estrogen related receptor signaling pathway with the pleiotropic PPARgamma coactivator (PGC) (AID 1224823)
Procedure, shortened: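 Cell-based luciferase assay in the NTP-supplied PGC/ERR line, 2,000 cells/well; 18 h compound exposure at 37 C, luminescence after One-Glo.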

[15] = qHTS assay to identify small molecule antagonists of the estrogen related receptor signaling pathway with the pleiotropic PPARgamma coactivator (PGC) from Tox21 10K library - cell viability counter screen (AID 1224840; active = well fitted cell-killing curve with a large enough effect in the repeat runs, not every such curve was filed as active; note: nearly all actives have a fitted effect of over 40% in size)
Procedure, shortened: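 PGC/ERR cells, 2,000/well; 6 h pre-incubation 37 C/5% CO2; cpd in DMSO via pin tool; 17.5 h 37 C; CellTiter-Fluor, 30 min; fluorescence.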

[16] = qHTS assay to identify small molecule antagonists of the estrogen related receptor signaling pathway with the pleiotropic PPARgamma coactivator (PGC) from Tox21 10K library (AID 1224841; call rule not given here; note: series mostly up to about 92 µM; actives are mostly falling curves and most rising ones were filed inactive; nearly all actives have a fitted effect of over 50% in size)
Procedure, shortened: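 PGC/ERR cell line, 2,000 cells/well; 6 h pre-incubation 37 C/5% CO2; compounds (DMSO) pinned in; 18 h, 37 C; One-Glo, 30 min RT; luminescence.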

[17] = qHTS assay to identify small molecule agonists of the estrogen related receptor signaling pathway with the pleiotropic PPARgamma coactivator (PGC) from Tox21 10K library (AID 1224842); note: nearly all actives have a fitted effect of over 15% in size
Procedure, shortened: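 Luminescence from One-Glo (30 min, room temperature) measured after PGC/ERR cells had 18 h at 37 C with pinned compound (23 nL in DMSO). Cells had been seeded at 2,000 per well and pre-incubated 6 h.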

[18] = qHTS assay to identify small molecule agonists of the estrogen related receptor (ERR) signaling pathway (AID 1224820)
Procedure, shortened: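 Quantitative HTS of the LOPAC library used NTP ERR reporter cells treated 18 h at 37 C. Signal is luminescence after One-Glo addition and a 30 min room-temperature incubation.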

Measured: Potency

Sequence of Nuclear receptor subfamily 1 group I member 3 (Homo sapiens) (Q14994 whole entry, looked up): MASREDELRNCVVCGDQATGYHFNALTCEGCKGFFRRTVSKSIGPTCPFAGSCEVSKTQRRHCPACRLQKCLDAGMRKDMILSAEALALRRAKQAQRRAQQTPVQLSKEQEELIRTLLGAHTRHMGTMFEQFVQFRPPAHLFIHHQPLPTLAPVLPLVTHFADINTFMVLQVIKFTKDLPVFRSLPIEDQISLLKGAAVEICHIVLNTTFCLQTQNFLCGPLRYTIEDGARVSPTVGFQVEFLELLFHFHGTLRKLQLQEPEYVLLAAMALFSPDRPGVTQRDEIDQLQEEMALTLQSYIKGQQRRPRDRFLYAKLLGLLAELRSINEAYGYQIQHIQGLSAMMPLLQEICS
Sequence of Retinoic acid receptor RXR-alpha (Homo sapiens) (P19793 whole entry, looked up): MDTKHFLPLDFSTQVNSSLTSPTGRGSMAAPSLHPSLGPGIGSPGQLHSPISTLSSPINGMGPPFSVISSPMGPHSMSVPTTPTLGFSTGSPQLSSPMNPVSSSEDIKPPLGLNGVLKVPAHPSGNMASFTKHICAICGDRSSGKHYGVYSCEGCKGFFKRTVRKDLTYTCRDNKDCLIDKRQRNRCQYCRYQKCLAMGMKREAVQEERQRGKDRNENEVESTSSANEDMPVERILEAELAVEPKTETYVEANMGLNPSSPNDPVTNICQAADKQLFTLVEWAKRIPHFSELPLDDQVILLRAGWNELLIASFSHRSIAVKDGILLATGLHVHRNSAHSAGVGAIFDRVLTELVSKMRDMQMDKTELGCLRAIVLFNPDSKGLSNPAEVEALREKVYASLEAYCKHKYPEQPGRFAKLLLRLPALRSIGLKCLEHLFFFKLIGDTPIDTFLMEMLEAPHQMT
Sequence of Thyrotropin receptor (Homo sapiens) (P16473 whole entry, looked up): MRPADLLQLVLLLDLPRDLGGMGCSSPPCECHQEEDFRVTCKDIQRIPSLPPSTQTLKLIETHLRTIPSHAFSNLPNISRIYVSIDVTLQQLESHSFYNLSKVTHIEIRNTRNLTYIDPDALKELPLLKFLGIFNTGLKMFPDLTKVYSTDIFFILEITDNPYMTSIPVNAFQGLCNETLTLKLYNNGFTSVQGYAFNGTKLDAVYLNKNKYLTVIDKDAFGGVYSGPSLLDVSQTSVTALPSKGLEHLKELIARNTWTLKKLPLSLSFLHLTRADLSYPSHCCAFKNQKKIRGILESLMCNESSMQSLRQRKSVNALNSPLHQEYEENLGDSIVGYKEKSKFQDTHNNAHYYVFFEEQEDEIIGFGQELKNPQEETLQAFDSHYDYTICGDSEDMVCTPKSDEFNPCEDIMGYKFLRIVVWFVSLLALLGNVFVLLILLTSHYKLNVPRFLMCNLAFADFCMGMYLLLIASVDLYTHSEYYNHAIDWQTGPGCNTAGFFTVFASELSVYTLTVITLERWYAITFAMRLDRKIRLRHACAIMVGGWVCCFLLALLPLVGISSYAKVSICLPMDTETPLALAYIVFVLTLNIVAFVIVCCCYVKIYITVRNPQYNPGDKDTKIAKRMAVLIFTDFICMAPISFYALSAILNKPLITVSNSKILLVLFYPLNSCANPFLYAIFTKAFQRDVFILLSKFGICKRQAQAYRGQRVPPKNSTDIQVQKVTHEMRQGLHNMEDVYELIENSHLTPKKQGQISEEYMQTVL
Sequence of Luciferin 4-monooxygenase (Photinus pyralis) (P08659 whole entry, looked up): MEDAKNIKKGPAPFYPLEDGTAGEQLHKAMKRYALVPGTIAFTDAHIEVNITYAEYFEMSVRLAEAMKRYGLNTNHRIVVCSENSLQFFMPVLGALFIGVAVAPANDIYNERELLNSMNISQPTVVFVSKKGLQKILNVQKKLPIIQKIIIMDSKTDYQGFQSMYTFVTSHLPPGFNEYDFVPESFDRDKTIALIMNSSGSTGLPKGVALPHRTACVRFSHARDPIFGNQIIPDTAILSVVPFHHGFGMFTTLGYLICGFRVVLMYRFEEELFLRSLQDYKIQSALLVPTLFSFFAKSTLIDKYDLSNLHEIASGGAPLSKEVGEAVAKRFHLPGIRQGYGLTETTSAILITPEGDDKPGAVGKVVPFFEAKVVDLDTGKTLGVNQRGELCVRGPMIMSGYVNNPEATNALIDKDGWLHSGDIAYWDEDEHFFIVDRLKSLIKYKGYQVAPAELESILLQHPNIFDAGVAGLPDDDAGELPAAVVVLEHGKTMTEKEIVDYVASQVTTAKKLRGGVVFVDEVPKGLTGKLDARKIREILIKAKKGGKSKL

O=C1CC(c2ccc(Cl)cc2)CC(=O)N1
inactive: [1] | [2] | [3] | [4] | [5] | [6] | [7] | [8] | [9] | [10] | [11] | [12]

COC(=O)[C@@H]1[C@H]2C[C@H]3c4[nH]c5ccccc5c4CCN3C[C@@H]2CC[C@@H]1O
inactive: [1] | [2] | [3] | [13] | [14] | [5] | [6] | [7] | [8] | [15] | [16] | [17] | [10] | [11]

C=C(C)C(=O)OCCN(CC)CC
inactive: [1] | [2] | [3] | [4] | [5] | [6] | [7] | [8] | [9] | [15] | [10] | [11] | [12]

CO[C@@H]1[C@@H](OC(N)=O)[C@@H](O)[C@H](Oc2ccc3c(O)c(NC(=O)c4ccc(O)c(CC=C(C)C)c4)c(=O)oc3c2C)OC1(C)C
inactive: [1] | [2] | [3] | [4] | [5] | [6] | [7] | [8] | [9] | [15] | [16] | [17] | [11] | [12]

O=C(CCN1CCN(CCO)CC1)N1c2ccccc2Sc2ccc(C(F)(F)F)cc21
inactive: [1] | [2] | [3] | [4] | [5] | [6] | [7] | [8] | [9] | [15] | [10] | [11] | [12]

NCCS
inactive: [1] | [2] | [3] | [13] | [18] | [14] | [4] | [5] | [6] | [7] | [15] | [16] | [17] | [12]

CCCCCCCCSCC
inactive: [1] | [2] | [3] | [4] | [5] | [6] | [7] | [8] | [9] | [15] | [16] | [17] | [10] | [11] | [12]

CCOc1cc(NC(C)=O)ccc1C(=O)OC
inactive: [1] | [2] | [3] | [4] | [5] | [6] | [7] | [8] | [9] | [15] | [16] | [17] | [11] | [12]

CC(C(=O)O)c1ccc2c(c1)CC(=O)c1ccccc1S2 (stereo not given)
inactive: [1] | [2] | [3] | [4] | [5] | [6] | [7] | [8] | [9] | [15] | [16] | [17] | [11]

OCCC(F)(F)C(F)(F)C(F)(F)C(F)(F)C(F)(F)C(F)(F)C(F)(F)C(F)(F)F
inactive: [1] | [2] | [3] | [4] | [5] | [6] | [7] | [8] | [9] | [16] | [12]

COC(=O)c1ccccc1C(=O)c1ccc(OCCN2CCCCC2)cc1
inactive: [1] | [2] | [3] | [4] | [5] | [6] | [7] | [8] | [9] | [15] | [16] | [17] | [10] | [11] | [12]

CC(=O)Nc1ccc(S(=O)(=O)Cl)cc1
inactive: [1] | [2] | [3] | [4] | [5] | [6] | [7] | [8] | [9] | [15] | [17] | [11] | [12]

CC(C)=O
inactive: [1] | [2] | [3] | [4] | [5] | [6] | [7] | [8] | [9] | [15] | [12]

COc1ccc(Br)c(C)c1
inactive: [1] | [2] | [3] | [4] | [5] | [6] | [7] | [8] | [9] | [15] | [16] | [17] | [11] | [12]

CCCCCCCCCCCCCC
inactive: [1] | [2] | [3] | [4] | [5] | [6] | [7] | [8] | [9] | [15] | [16] | [17] | [10] | [12]

O=C(OCc1ccccc1)C(=O)OCc1ccccc1
inactive: [1] | [2] | [3] | [4] | [5] | [6] | [7] | [8] | [9] | [15] | [16] | [17] | [10] | [11] | [12]

CC(C)(C)c1n[nH]c(=S)n(N)c1=O
inactive: [1] | [2] | [3] | [4] | [5] | [6] | [7] | [8] | [9] | [15] | [16] | [17] | [11] | [12]

CNC(=O)[C@H]1O[C@@H](n2cnc3c(NCc4cc(Cl)ccc4OCc4cc(C)no4)ncnc32)[C@H](O)[C@@H]1N
inactive: [1] | [2] | [3] | [4] | [5] | [6] | [7] | [8] | [15] | [16] | [17] | [10] | [11] | [12]

CC(=O)NCCCCCC(=O)O
inactive: [1] | [2] | [3] | [4] | [5] | [6] | [7] | [8] | [9] | [15] | [10] | [11] | [12]

COc1cc(NS(=O)(=O)c2ccc(N)cc2)nc(OC)n1
inactive: [1] | [2] | [3] | [4] | [5] | [6] | [7] | [8] | [9] | [15] | [16] | [17] | [11] | [12]
